PubChem BioAssay AID1159580 (chemical genetic matrix, 2015)
The whole screen tested about 5,500 compounds, of which about 2,000 (36%) were called active. Inconclusive results (about 18%) are left out. Rule as the data show it: active = normalized growth mostly below about 0.91 (no sharp cut-off); inconclusive = no clear call, values can overlap the other calls; inactive = mostly above about 0.92. The list shows a part of the results.

Assay: chemical genetic growth profiling, strain panel (AID 1159580);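 also: tested at 20 µM; growth read once vehicle control cultures reached saturation at 30 °C; 1 = growth at the plate median or of vehicle wells; lower values mean less growth of the strain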
Details: growth OD

Measured: normalized growth

CC(C)(C)OC(=O)N1CCC(C(N)=O)CC1
inactive: S. cerevisiae deletion strains, locus YAL013W, strain DEP1, stronger effect = lower value 0.997 | S. cerevisiae deletion strains, locus YBR229C, strain ROT2, stronger effect = lower value 1.01 | S. cerevisiae deletion strains, locus YCL061C, strain MRC1, stronger effect = lower value 1.02 | S. cerevisiae deletion strains, locus YDL101C, strain DUN1, stronger effect = lower value 1.01 | S. cerevisiae deletion strains, locus YDR150W, strain NUM1, stronger effect = lower value 1.01 | S. cerevisiae deletion strains, locus YEL061C, strain CIN8, stronger effect = lower value 1.01 | S. cerevisiae deletion strains, locus YGR078C, strain PAC10, stronger effect = lower value 1.01 | S. cerevisiae deletion strains, locus YHR030C, strain SLT2, stronger effect = lower value 1.08 | S. cerevisiae deletion strains, locus YHR087W, strain rtc3, stronger effect = lower value 1.01 | S. cerevisiae deletion strains, locus YJR043C, strain POL32, stronger effect = lower value 1.01 | S. cerevisiae deletion strains, locus YJR075W, strain HOC1, stronger effect = lower value 1.01 | S. cerevisiae deletion strains, locus YLR039C, strain RIC1, stronger effect = lower value 1.04 | S. cerevisiae deletion strains, locus YLR058C, strain SHM2 (second series), stronger effect = lower value 1.01 | S. cerevisiae deletion strains, locus YLR085C, strain ARP6, stronger effect = lower value 1.02 | S. cerevisiae deletion strains, locus YLR262C, strain YPT6, stronger effect = lower value 1.07 | S. cerevisiae deletion strains, locus YML094W, strain GIM5, stronger effect = lower value 1.03 | S. cerevisiae deletion strains, locus YMR219W, strain ESC1, stronger effect = lower value 1.01 | S. cerevisiae deletion strains, locus YMR263W, strain SAP30, stronger effect = lower value 1.02 | S. cerevisiae deletion strains, locus YMR307W, strain GAS1, stronger effect = lower value 1.04 | S. cerevisiae deletion strains, locus YNL153C, strain GIM3, stronger effect = lower value 1.01 | S. cerevisiae deletion strains, locus YNL298W, strain CLA4 (second series), stronger effect = lower value 1.03 | S. cerevisiae deletion strains, locus YNL322C, strain KRE1, stronger effect = lower value 1.02 | S. cerevisiae deletion strains, locus YNR030W, strain Alg12, stronger effect = lower value 1.03 | S. cerevisiae deletion strains, locus YPL055C, strain LGE1, stronger effect = lower value 1.01 | S. cerevisiae deletion strains, locus YPL241C, strain CIN2, stronger effect = lower value 1.03 | S. cerevisiae deletion strains, locus YPR135W, strain CTF4, stronger effect = lower value 0.974 | S. cerevisiae strains, strain wild type, stronger effect = lower value 1.02
